Compounds without any hit were thinned out: in the full panel of roughly 83,000, 20% have a hit.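 Testing used 96-well plates and a 48-hour single-concentration exposure. Example: -40 means 40% of the starting cells died.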 A number with no mark means an inactive call. Calls of active or inactive are those of the source. Rule for the calls: active = growth percent below 10; inactive = the rest.

Among the test systems are DU-145 prostate; K-562 leukemia; MALME-3M melanoma; MDA-MB-231 breast; RXF 393 renal; SF-268 CNS; SF-295 CNS; SF-539 CNS; UACC-257 melanoma; M14 melanoma; HCT-15 colon; HT29 colon; SNB-75 CNS; SNB-19 CNS; U251 CNS; PC-3 prostate; SK-MEL-5 melanoma; UACC-62 melanoma; LOX IMVI melanoma; SK-MEL-28 melanoma.
What all share (test): NCI-60 one-dose screen, 48 h (100 = growth as untreated, 0 = no growth, -100 = all killed)
What all share (settings): 10 µM unless noted

In the case of `CC(C)(C)OC(=O)N1C=C/C(=C\Cn2cc(-c3ccccc3)nn2)CC1`, the growth is 88.2% with DU-145 prostate; 41.4% in the assay on K-562 leukemia; 65.7% in the assay on MALME-3M melanoma; 75.9% with MDA-MB-231 breast; 91.8% with RXF 393 renal; 81% in the assay with SF-268 CNS. For the same compound, the growth in the assay with SF-295 CNS is 61%; with SF-539 CNS, 79.5%; in the assay on UACC-257 melanoma it was 66%; in the assay on M14 melanoma it was 56.5%; in the assay with HCT-15 colon it was 86.9%; in the assay on HT29 colon it was 99.1%. Further, the growth with SNB-75 CNS was 78.8%; in the assay with SNB-19 CNS, 73.1%; in the assay with U251 CNS, 91.8%; in the assay on PC-3 prostate it was 82.7%; with SK-MEL-5 melanoma, 36.7%; with UACC-62 melanoma, 65.6%. Also, the growth in the assay on LOX IMVI melanoma is 76.9%; in the assay with SK-MEL-28 melanoma, 72.7%.
`O=C(NNc1ccc(-c2ccccc2)nn1)c1ccc(F)cc1`: the growth in the assay on DU-145 prostate was 88.9%; in the assay with K-562 leukemia, 98.5%; with MALME-3M melanoma, 109%; in the assay with MDA-MB-231 breast it was 94.5%; with RXF 393 renal, 82.1%; with SF-268 CNS, 88.8%. The growth with SF-295 CNS is 95.3%; in the assay with SF-539 CNS, 93.4%; in the assay on UACC-257 melanoma, 108%; with M14 melanoma, 99.9%; in the assay with HCT-15 colon, 89%; with HT29 colon, 96.1%. Besides, the growth with SNB-75 CNS was 79.9%; in the assay with SNB-19 CNS, 86.5%; in the assay on U251 CNS it was 95.2%; with PC-3 prostate, 105%; in the assay on SK-MEL-5 melanoma it was 95.3%; in the assay with UACC-62 melanoma, 95.3%. Further, the results for the growth in the assay on LOX IMVI melanoma and in the assay on SK-MEL-28 melanoma were 98.9% and 110%, respectively.
Take `O=C1COCCN1c1ccc(NCc2cn(Cc3ccc(F)cc3)c3ccccc23)cc1`: the growth was 81.6% with DU-145 prostate; 27.7% in the assay on K-562 leukemia; 61.5% with MALME-3M melanoma; 85.3% in the assay with MDA-MB-231 breast; -3.08% (active) in the assay on RXF 393 renal; 96.2% in the assay on SF-268 CNS. Besides, the growth in the assay on SF-295 CNS is 44.1%; in the assay with SF-539 CNS it was 92.1%; in the assay with UACC-257 melanoma it was 27.9%; with M14 melanoma, 72.7%; with HCT-15 colon, 61.9%; in the assay with HT29 colon, 34.8%. Also, the growth in the assay with SNB-75 CNS was 65.3%; with SNB-19 CNS, 92.2%; with U251 CNS, 55.9%; in the assay with PC-3 prostate it was 93.3%; with SK-MEL-5 melanoma, 27.3%; in the assay on UACC-62 melanoma, -65.8% (active). In addition, the growth in the assay on LOX IMVI melanoma is 83.9%; in the assay with SK-MEL-28 melanoma, 87.6%.
As to `COc1ccc(C2CC(c3ccc4ccccc4c3)=NN2c2nc(O)c(C3=c4cc(OC)ccc4=NC3=O)s2)cc1` (stereo not given), the growth was 1.32% (active) in the assay on DU-145 prostate; 0.0361% (active) in the assay on K-562 leukemia; -61.7% (active) in the assay with MALME-3M melanoma; -54.7% (active) with MDA-MB-231 breast; -66.3% (active) in the assay with RXF 393 renal; -32.5% (active) with SF-268 CNS. In addition, the growth in the assay on SF-295 CNS was -59% (active); in the assay on SF-539 CNS, -27.9% (active); with UACC-257 melanoma it was -52.5% (active); in the assay on M14 melanoma it was -67.1% (active); in the assay with HCT-15 colon it was -29.1% (active); in the assay on HT29 colon it was -57.3% (active). Also, the growth in the assay on SNB-75 CNS is -57.1% (active); in the assay on SNB-19 CNS, -14.2% (active); in the assay with U251 CNS, -92% (active); with PC-3 prostate it was -71.1% (active); in the assay with SK-MEL-5 melanoma, -93.3% (active); in the assay with UACC-62 melanoma, -56% (active). For the same compound, the growth is -77.6% (active) with LOX IMVI melanoma and -48.5% (active) with SK-MEL-28 melanoma.
As for `O=C1NC(=O)c2cc([N+](=O)[O-])cc3cccc1c23`, the growth with DU-145 prostate was 106%; with K-562 leukemia it was 131%; with MALME-3M melanoma, 107%; with MDA-MB-231 breast, 100%; with RXF 393 renal it was 98.2%; in the assay on SF-268 CNS, 98%. Also, the growth was 114% in the assay on SF-295 CNS; 105% in the assay with SF-539 CNS; 76.7% with UACC-257 melanoma; 93.3% in the assay on M14 melanoma; 95.2% in the assay with HCT-15 colon; 102% in the assay with HT29 colon. Moreover, the growth is 90.2% with SNB-75 CNS; 100% in the assay with SNB-19 CNS; 82.3% in the assay on U251 CNS; 78.8% in the assay on PC-3 prostate; 101% in the assay with SK-MEL-5 melanoma; 87% with UACC-62 melanoma. The values for the growth in the assay on LOX IMVI melanoma and with SK-MEL-28 melanoma were 81.5% and 108%, respectively.
Take `CC[C@]1(O)CC2CN(CCc3c([nH]c4ccccc34)[C@@](C(=O)OC)(c3cc4c(cc3OC)N(C=O)[C@H]3[C@@](O)(C(=O)OC)[C@H](OC(C)=O)[C@]5(CC)C=CCN6CC[C@]43[C@@H]65)C2)C1` (stereo not given in full): the growth with DU-145 prostate is -46.8% (active); in the assay with K-562 leukemia, 14.7%; in the assay on MALME-3M melanoma, 54.7%; in the assay on MDA-MB-231 breast it was -31.3% (active); with RXF 393 renal, 65.2%; in the assay with SF-268 CNS, 3.28% (active). The growth in the assay with SF-295 CNS was 6.3% (active); in the assay with SF-539 CNS, 5.55% (active); with UACC-257 melanoma it was 53.8%; with M14 melanoma it was 4.87% (active); with HCT-15 colon, 16%; in the assay on HT29 colon, 4.12% (active). The growth in the assay with SNB-75 CNS was 38.7%; in the assay with SNB-19 CNS, 43.8%; in the assay with U251 CNS it was 8.14% (active); in the assay on PC-3 prostate, 35.1%; in the assay with SK-MEL-5 melanoma it was -38% (active); in the assay on UACC-62 melanoma, 35.6%. The growth with LOX IMVI melanoma was 26%; in the assay on SK-MEL-28 melanoma it was 61%.
Consider `CC1Cc2c(Cl)ncnc2N(C)c2ccc(O)cc21` (stereo not given), for which the growth was 108% in the assay on DU-145 prostate; 89.6% in the assay with K-562 leukemia; 53.4% in the assay with MALME-3M melanoma; 21.1% in the assay on MDA-MB-231 breast; 32.1% in the assay on RXF 393 renal; 29.1% with SF-268 CNS. Besides, the growth was 49.7% in the assay on SF-295 CNS; 34.6% with SF-539 CNS; 33.9% in the assay on UACC-257 melanoma; 21.9% with M14 melanoma; 67.3% in the assay on HCT-15 colon; 74.7% in the assay on HT29 colon. Besides, the growth in the assay on SNB-75 CNS was 85%; with SNB-19 CNS, 44.4%; in the assay with U251 CNS, 36%; with PC-3 prostate, 31.4%; in the assay on SK-MEL-5 melanoma, -78.9% (active); in the assay on UACC-62 melanoma, 33.8%. For the same compound, the growth was 11.9% in the assay on LOX IMVI melanoma and 27.8% in the assay on SK-MEL-28 melanoma.
Consider `O=C(OCc1ccc2c(Cl)cc(Cl)c(O)c2n1)N1CCNCC1`, for which the growth in the assay on DU-145 prostate was 47.7%; in the assay with K-562 leukemia, 19.1%; in the assay with MALME-3M melanoma it was 64.6%; in the assay on MDA-MB-231 breast it was 54.3%; in the assay with RXF 393 renal, 45.4%; in the assay on SF-268 CNS, 35%. Also, the growth with SF-295 CNS is 24.2%; in the assay with SF-539 CNS, 52.4%; with UACC-257 melanoma it was 40.5%; in the assay on M14 melanoma, 43.6%; in the assay on HCT-15 colon, 18.5%; with HT29 colon it was 80.6%. The growth was 48.4% with SNB-75 CNS; 37% in the assay with SNB-19 CNS; 16.2% in the assay with U251 CNS; 29.8% with PC-3 prostate; 35.7% in the assay on SK-MEL-5 melanoma; 24.5% in the assay on UACC-62 melanoma. In addition, the growth with LOX IMVI melanoma was 32.7%; in the assay on SK-MEL-28 melanoma it was 70.4%.

Values taken from PubChem BioAssay (NCI).
